Shown is part of a subset that was picked to be rich in hits.
mcGAS RapidFire: blocks mouse cGAS cGAMP production; 130,000 tested, 0.18% active; AID 1259397; Q8C6L5; recombinant mouse cGAS, cGAMP by RapidFire MS; inhibition, % at 12.5 µM;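 active = inhibition of cGAS enzyme activity at or above 60%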;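 note: enzyme stimulated by 45 bp dsDNA with ATP and GTP substrates; cGAMP share of summed cGAMP plus half ATP and half GTP signals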
Target sequence (Q8C6L5 whole entry, looked up): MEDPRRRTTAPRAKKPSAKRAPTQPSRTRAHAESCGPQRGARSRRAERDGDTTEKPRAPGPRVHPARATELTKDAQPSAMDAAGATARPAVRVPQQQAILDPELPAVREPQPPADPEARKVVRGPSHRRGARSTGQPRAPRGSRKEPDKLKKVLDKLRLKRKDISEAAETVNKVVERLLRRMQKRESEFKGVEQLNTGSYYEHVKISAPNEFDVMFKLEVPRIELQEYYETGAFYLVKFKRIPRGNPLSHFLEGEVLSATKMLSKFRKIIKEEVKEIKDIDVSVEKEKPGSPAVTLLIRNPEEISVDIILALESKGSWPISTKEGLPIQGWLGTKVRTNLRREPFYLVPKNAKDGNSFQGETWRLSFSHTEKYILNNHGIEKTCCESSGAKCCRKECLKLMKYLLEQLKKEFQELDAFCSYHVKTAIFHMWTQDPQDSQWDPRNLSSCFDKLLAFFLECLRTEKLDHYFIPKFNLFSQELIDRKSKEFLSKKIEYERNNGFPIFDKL
Numbers stand for hits; – = inactive; ! = not active in a repeat.

SMILES	mcGAS RapidFire
Cc1cccc(NC(=O)c2ccc(S(=O)(=O)Nc3cccc(C(F)(F)F)c3)o2)n1	–
O=C1C=CC2C3C(=O)N(c4ccccc4)C(=O)C3C1N2c1ccccc1 (stereo not given)	92
CCNC(=O)C1(C)CCCN(Cc2cccc3c2OCO3)C1 (stereo not given)	–
O=c1c(O)c(-c2ccccc2)oc2cc(O)ccc12	–
COc1cc(-c2ccc(NN=C3C=Cc4c(S(=O)(=O)O)cc(S(=O)(=O)O)c(N)c4C3=O)c(OC)c2)ccc1NN=C1C=Cc2c(S(=O)(=O)O)cc(S(=O)(=O)O)c(N)c2C1=O	97.8
Oc1ccc2ccccc2c1SSc1c(O)ccc2ccccc12	66.1
O=C1CC(C(F)(F)F)N(C(=O)COC(=O)c2cccc(OCC3CCCO3)c2)c2ccccc2N1 (stereo not given)	94.0
CSC1(CNC(=O)N2CCCC2c2cccs2)CCOCC1 (stereo not given)	–
c1ccc2[nH]c(-c3ccc(Sc4nnnn4C4CCCC4)nc3)nc2c1	–
Cc1cnc(C(=O)N2CCCC(C(=O)c3ccc(Oc4ccccc4)cc3)C2)cn1 (stereo not given)	–
COCC(C)NC(=O)c1ccc(CSC)cc1 (stereo not given)	–
O=c1cc(CCn2cccn2)nc(-c2ccc(CN3CCC[C@@H]3CO)cc2)[nH]1	89
O=C(c1cc(S(=O)(=O)N2CCOCC2)ccc1Cl)N1CCCC(CO)C1 (stereo not given)	–
Oc1ccc2ccccc2c1N=Nc1c(O)ccc2ccccc12	–
Cc1ccc(S(=O)(=O)N2CCC(C(=O)NC(C)c3ccc4ccccc4c3)CC2)c(C)c1 (stereo not given)	–
CC(=O)Nc1cc(NC(=O)N(C)Cc2cccc3ccccc23)ccc1C	–
OC[C@@H]1CCCN1Cc1csc(-c2ccc(Br)cc2)n1	–
COC(=O)C1=C(C)NC(C)=C(C(=O)OCC(C)C)C1c1ccccc1[N+](=O)[O-] (stereo not given)	65!
O=C(O)c1ccccc1CN1CCCCC1CCn1cccn1 (stereo not given)	–
O=C(O)C1=CCCCc2ccccc21	–
N#Cc1cc2[nH]c3ccccc3c2n(-c2ccc([N+](=O)[O-])cc2)c1=N	–
Cc1ccc(S(=O)(=O)c2nnc(-c3ccccc3)s2)cc1	–
Cc1nnc(NC(=O)c2cccc(C(=O)O)c2)s1	–
Cc1ccc(NC(=O)C2(C)CCN2Cc2ccc(C(C)C)cc2)cc1 (stereo not given)	–
CC(C)CN(CN1C(=O)C(C)N(c2ccc(Cl)cc2)C1=O)C1CC1 (stereo not given)	–
SMILES	mcGAS RapidFire
Cc1nn(C)c(C)c1-c1ccnc(NCCc2cscn2)n1	–
O=C1C2C3C=CC(C3)C2C(=O)N1c1ccccc1 (stereo not given)	–
CCOC(=O)N1CCC(=Nn2c(CC)n[nH]c2=S)CC1	–
CC(C)c1ccc(-c2c(NC(C)(C)C)c(=O)c2=O)cc1	–
CCOc1cc(C2=NN(c3ccc(C)cc3)C(=O)CC2)ccc1O	–
NC(=O)CC(N)=S	91.9
Cc1nn(C)c(Cl)c1S(=O)(=O)N1CCN2CCN(C)CC2C1 (stereo not given)	–
CC(C)=CC(=O)N1CCC(c2cc(C(C)C)n[nH]2)CC1	–
Cc1cccc(Cn2cccc2C2=NC(C)(C)CO2)c1	–
C/C(=N/OC(=O)c1ccccc1C)c1ccc(Cl)cc1Cl	–
Fc1ccc(F)c2c1CCN(Cc1cc3n(n1)CCCNC3)C2	–
CCOC(=O)c1cccc2c1-c1ccccc1/C2=N/O	–
Cn1c(-c2ccccc2)nnc1C(C#N)C(=O)C1CC=CCC1 (stereo not given)	–
COc1ccc(C(NC(=O)c2ccc(=O)n(C)n2)C(C)C)cc1 (stereo not given)	–
CC(=O)N1CCC(N2CCN(c3ccncc3F)CC2)CC1	62
Cc1ccc(NS(=O)(=O)c2ccc(F)cc2[N+](=O)[O-])c(F)c1	–
O=c1c2cnc(N3CCCCC3)nc2ccn1CCCN1CCOCC1	–
Cc1c(Cc2ccc(Cl)cc2)c(=O)n2c([nH]c3ccccc32)c1C#N	–
Cc1cnn(C(C)C(C)NC(C)c2nc(C3CC3)no2)c1 (stereo not given)	–
O=C(NC(c1ccc(Cl)cc1)C1CC1)C1CCN(S(=O)(=O)c2ccccc2F)CC1 (stereo not given)	–

Source: PubChem BioAssay (Fisher Drug Discovery Resource Center)
